In ChEMBL document CHEMBL1157539, “Thousands of chemical starting points for antimalarial lead identification” (Nature, 2010):

Tests used:
Type in all cases: functional
[1] = tested on: Plasmodium falciparum; assay: GSK_TCMDC: Inhibition of Plasmodium falciparum 3D7 in whole red blood cells, using parasite LDH activity as an index of growth. Test compounds present at 2uM
[2] = tested on: Plasmodium falciparum; assay: GSK_TCMDC: Inhibition of Plasmodium falciparum Dd2 in whole red blood cells, using parasite LDH activity as an index of growth. Test compounds present at 2uM
[3] = tested on: HepG2; assay: GSK_TCMDC: Percent inhibition of human HepG2 cell line. Test compounds present at 10uM.

Structure (SMILES) | Inhibition [1] | Inhibition [2] | Inhibition [3]
O=C(NCc1cccc2ccccc12)c1ccc(CNC2CCN(Cc3ccccc3)CC2)cc1.O=C(O)C(F)(F)F | 100% | 88% | 15%
Cc1cccc(NC(=S)NC2CCN(CCCCCNC(=O)/C=C/c3ccc(Cl)c(Cl)c3)CC2)c1 | 97% | 19% | 14%
COc1ccc(C2CCN(CCN3CCC(NC(=O)c4ccc(-c5cccc(C(F)(F)F)c5C(F)(F)F)cc4)CC3)CC2)c(OC)c1 | 100% | 61% | 35%
Cc1cc(Br)cnc1CCCCNC1=NC(=O)CN1C | 95% | 26% | 63%
Cc1cnc2ccc(NS(=O)(=O)c3sc4ccc(Cl)cc4c3C)cc2c1N1CCNCC1.Cl | 99% | 0% | 0%
COc1ccc(-n2ccnc2)cc1CNC1CCN(CC2Cn3c(=O)ccc4ccc(F)c2c43)CC1.O=C(O)C(F)(F)F (stereo unspecified) | 99% | 18% | 25%
COc1ccc(-c2nc(NC(=O)CS(=O)(=O)c3ccc(C)cc3)sc2C)cc1 | 100% | 94% | 56%
Cc1ccc(-c2cnc(N)c3cc(-c4ccnc(N)n4)ccc23)cc1 | 99% | 94% | 41%
CC(=O)N1c2ccccc2C(C)=CC1(C)C | 97% | 11% | 3%
CC1(C)NC(N)=NC(=N)N1OCc1cc(Cl)c(Cl)cc1CON1C(=N)N=C(N)NC1(C)C | 98% | 100% | 36%
CC1(C)CC(NCCCCCCCOc2ccc(OCc3ccccc3)cc2)CC(C)(C)N1.Cl | 100% | 73% | 99%
COc1ccc2c(N/N=C/c3ccccc3[N+](=O)[O-])ccnc2c1 | 100% | 97% | 98%
CCc1c[nH]c2c(N(c3ccccc3)S(C)(=O)=O)cc(C(=O)N[C@@H](Cc3ccccc3)[C@H](O)CNC(C)(C)CCCC(C)C)cc12.O=CO | 98% | 96% | 99%
Cc1nc(N)nc(N)c1-c1ccc(Cl)cc1 | 96% | 0% | 15%
Cc1cc(N(C)C)nc(Nc2ccc(NS(=O)(=O)c3ccccc3)cc2)n1 | 92% | 11% | 0%
Cc1cc(C(=O)N[C@H]2CCN(Cc3ccc(OCCCN(C)C)cc3)C2)ccc1Br.O=C(O)C(F)(F)F | 97% | 62% | 88%
CC(C)OC(=O)c1ccccc1S(N)(=O)=O | 97% | 0% | 0%
O=c1cc(NCCC(CNCc2ccoc2)NCc2cc(Br)cc(Br)c2)[nH]c2ccccc12 (stereo unspecified) | 92% | 28% | 0%
Cc1c(Br)cc2nc(-c3ccc(C(=O)NC4CCN(Cc5ccccc5)CC4)cc3)[nH]c2c1C | 100% | 98% | 4%
O=C(NC1CCN(Cc2ccccc2)CC1)c1ccc(-c2nc3cc4ccccc4cc3[nH]2)s1 | 99% | 25% | 13%
C=CCc1ccc(C[C@H](NC(=O)OC(C)(C)C)C(=O)OC)cc1 | 98% | 98% | 77%

Structure (SMILES) | Inhibition [1] | Inhibition [2] | Inhibition [3]
COc1ccc2nccc([C@@H](O)CN3CCC(NCCOc4ccccc4[N+](=O)[O-])CC3)c2c1.O=C(O)C(=O)O | 100% | 98% | 4%
O=c1cc(NCCCNCc2cc(Cl)c(Cl)cc2Cl)[nH]c2ccccc12 | 93% | 20% | 7%
COc1ccc2nccc([C@@H](O)CN3CCC(NCc4cn5cc(F)ccc5n4)CC3)c2c1.O=C(O)C(=O)O | 96% | 5% | 19%
Fc1cccc(COc2ccc(Nc3ncnc4cc(/C=C/[C@@H]5CCCN5)sc34)cc2Cl)c1 | 100% | 56% | 17%
FC(F)(F)c1ccc2[nH]c(-c3ccc(-c4ccc(CNCCN5CCNCC5)cc4)s3)nc2c1.O=C(O)C(F)(F)F | 94% | 79% | 17%
O=C(Nc1ccc(Cl)cc1)c1ccc(S(=O)(=O)NCC2CCN(CC3CCCCC3)CC2)cc1.O=C(O)C(F)(F)F | 93% | 8% | 40%
C=C1C(C(=O)OCC)=CN(CC)c2cc(O[C@@H]3CCN(C(=O)OC(C)(C)C)C3)ccc21 | 97% | 94% | 13%
CC1(C)S(=O)(=O)CC(O)CS1(=O)=O | 98% | 9% | 8%
O=C(O)C(F)(F)F.O=C1OC2(CN1CC1CCN(Cc3ccc(O)cc3Cl)C1)c1ccccc1-c1ccccc12 (stereo unspecified) | 84% | 84% | 16%
CCCCCCCCOc1ccc(N2C(N)=NC(N)=NC2(C)C)cc1.Cl | 100% | 0% | 31%
Cc1noc(C)c1-c1cccc(CNCc2cccc(-c3ccc(-c4nc5ccccc5[nH]4)cc3)c2)c1.O=C(O)C(F)(F)F | 100% | 76% | 27%
CCc1c[nH]c2c(N3CCCC3=O)cc(C(=O)N[C@@H](Cc3ccccc3)[C@H](O)CNC(C)(C)c3cccc(OC)c3)cc12 | 93% | 98% | 0%
O=C(NCc1cccc(F)c1)Nc1cccc(-c2cccc(-c3nc4ccccc4[nH]3)c2)c1 | 96% | 27% | 28%
COc1ccc2ncc(Cl)c(CCN3CCC(NCc4ccc5c(n4)NC(=O)CS5)CC3)c2c1.Cl | 100% | 34% | 26%
Cc1cc(N[C@@H](CC(C)C)C(=O)NCCc2ccccc2)nc(NCCc2ccc(F)cc2)n1.O=C(O)C(F)(F)F | 98% | 53% | 12%
O=C(O)C(F)(F)F.O=S(=O)(NCCN1CCCC1)c1ccc(-c2cccc(CNCCc3cccs3)c2)s1 | 99% | 44% | 39%
Cl.O=C(NC1CCC(CCN2Cc3cccc(C(F)(F)F)c3C2)CC1)c1cccc(-c2cccnc2)c1 (stereo unspecified) | 100% | 67% | 26%
Br.COc1cccc(OC)c1OCCCON1C(=N)N=C(N)NC1(C)C | 95% | 96% | 53%
Cc1cccc2nc(-c3ccc(-c4ccc(CN5CCN(c6cnccn6)CC5)cc4)s3)[nH]c12.O=C(O)C(F)(F)F | 94% | 42% | 11%
CC(C)Nc1nc(NCCc2c[nH]cn2)nc(NCc2cccc3ccccc23)n1 | 90% | 0% | 4%
Cc1nc(N)nc(N)c1OCCCOc1ccccc1Br.Cl | 94% | 96% | 57%

Structure (SMILES) | Inhibition [1] | Inhibition [2] | Inhibition [3]
CCCCc1ccc(-c2c(N)nc(N)nc2CC)cc1 | 95% | 0% | 63%
CC(C)(C)c1nn(-c2ccccc2)c2[nH]c(=O)c(CNCCc3ccccc3)cc12 | 94% | 90% | 0%
O=C(Nc1cc(Cl)ccc1O)c1cnn2c(C(F)(F)F)cc(-c3cccs3)nc12 | 100% | 74% | 8%
COc1ccc(OC(C)CNC(=O)c2cc([N+](=O)[O-])ccc2-c2ccc(OC)cc2)cc1 (stereo unspecified) | 92% | 44% | 18%
CNCCNCc1ccc(-c2cccc(-c3nc4cc(F)ccc4[nH]3)c2)cc1.O=C(O)C(F)(F)F | 93% | 1% | 10%
CNCCNCc1cccc(-c2ccc(-c3nc4cccc(C)c4[nH]3)s2)c1.O=C(O)C(F)(F)F | 92% | 8% | 10%
Cc1cc(N[C@@H](Cc2ccccc2)C(=O)NCCOc2ccccc2)nc(NCCc2cccs2)n1.O=C(O)C(F)(F)F | 95% | 32% | 8%
Cn1c(N)c(C(=O)CSc2nnc(-c3cccs3)n2Cc2ccccc2)c(=O)n(C)c1=O | 85% | 68% | 0%
Cc1nc(N)nc(N)c1CCCOc1ccccc1Br | 97% | 5% | 53%
Cc1cc(C(=O)NC2CCN(Cc3ccccc3)CC2)ccc1-c1nc2ccc(C(F)(F)F)cc2[nH]1 | 95% | 2% | 19%
OC(c1cccc2ccccc12)C1CN(CCc2ccccc2)CCC1(O)c1ccccc1 (stereo unspecified) | 99% | 100% | 0%
COc1cccc(Nc2nc(C)cc(NC3CCCC3)n2)c1 | 100% | 79% | 41%
O=C(NCc1cccc(F)c1)Nc1cccc(-c2cccc(-c3nc4cc(C(F)(F)F)ccc4[nH]3)c2)c1 | 93% | 32% | 55%
O=C(O)C(F)(F)F.Oc1ccc(CCNc2nc(NCCCOc3ccccc3-c3cccc(C(F)(F)F)c3)nc(N3CCNCC3)n2)cc1 | 93% | 5% | 24%
Cc1cc(N2CCN(C)CC2)nc2ccc(NC(=O)Cc3cccc(C(F)(F)F)c3)cc12 | 99% | 51% | 26%
O=C(Nc1cccc(CN2CCCN(CCc3ccccc3)CC2)c1)c1ccc(Cl)c(Cl)c1.O=C(O)C(F)(F)F | 86% | 15% | 41%
CN1CCN(c2cc3c(cc2Cl)CCN3C(=O)Nc2ccc(NC(=O)c3ccc(C(F)(F)F)cc3)cc2)CC1.Cl | 100% | 99% | 98%
CCC(C)c1ccc(-n2c(Nc3ccccc3)nc3cc(S(N)(=O)=O)ccc32)cc1 (stereo unspecified) | 88% | 28% | 0%
COCCCNC(=O)[C@H]1CNCCN1C(=O)c1ccccc1.O=C(O)C(F)(F)F | 97% | 95% | 53%
COc1ccc(CN2CCC(CNCCc3c(Cl)cccc3Cl)CC2)cc1.O=C(O)C(F)(F)F | 98% | 69% | 45%
